# PubChem BioAssay (Tox21)
# Values without a mark were called inactive. Inconclusive results are not listed. Where a call stands in place of a potency, no number is given. The source made the active and inactive calls. The call rests on the fitted dose curve; in most records, active means well fitted curve in the direction sought with a large enough effect in the repeat runs; inconclusive means weak or mixed curves; inactive means no such curve, though single readings can be large; an effect the other way counts as inactive or inconclusive.
# Legend:
# [1] = qHTS RealTime-Glo MT Cell Viability Assay in HepG2 cells - 40 hour (AID 1224870); further: nearly all actives have a fitted effect of over 50% in size
# Procedure, shortened: (§1)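 HepG2 cells mixed with RealTime-Glo MT reagents (NanoLuc plus cell-permeant prosubstrate) were seeded at 600 cells/well, incubated 5 h at 37 C/5% CO2, then pinned with compounds in DMSO; nonlytic luminescence tracked viability during 40 h treatment.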
# [2] = A CellTox Green Cytotoxicity Assay to monitor cytotoxicity in HEK293 cells - 40 hour (AID 1224871); further: nearly all actives have a fitted effect of over 45% in size; further: potency means the concentration at half of the fitted maximal effect
# Procedure, shortened: (§2)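 Seeding of HEK293 cells together with cytotoxicity dye preceded a 5 h incubation at 37 C/5% CO2. Test compounds in DMSO were then added and fluorescence monitored across 40 h.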
# [3] = qHTS RealTime-Glo MT Cell Viability Assay in HEK293 cells - 16 hour (AID 1224872); further: top concentration of the series differs between compounds; nearly all actives have a fitted effect of over 50% in size
# Procedure, shortened: (§3)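 HEK293 cells seeded with NanoLuc/prosubstrate reagent, rested 5 h at 37 C, then dosed and kept at 37 C up to 40 h. Nonlytic real-time luminescence from viable cells read at 0, 8, 16, 24, 32 and 40 h.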
# [4] = qHTS RealTime-Glo MT Cell Viability Assay in HepG2 cells - 8 hour (AID 1224873); further: nearly all actives have a fitted effect of over 55% in size
# Procedure, shortened: as §1
# [5] = qHTS RealTime-Glo MT Cell Viability Assay in HEK293 cells - 40 hour (AID 1224874); conditions: RealTime-Glo luminescence; max response: hits give low values; further: nearly all actives have a fitted effect of over 50% in size
# Procedure, shortened: (§4)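 Tox21 screen in HEK293 using RealTime-Glo MT chemistry, with cells and reagent co-dispensed. Luminescence proportional to viable cell number was captured at intervals during 40 h compound exposure at 37 C.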
# [6] = A CellTox Green Cytotoxicity Assay to monitor cytotoxicity in HEK293 cells - 24 hour (AID 1224875); further: nearly all actives have a fitted effect of over 45% in size; further: potency means the concentration at half of the fitted maximal effect
# Procedure, shortened: as §2
# [7] = A CellTox Green Cytotoxicity Assay to monitor cytotoxicity in HepG2 cells - 16 hour (AID 1224876); further: nearly all actives have a fitted effect of over 45% in size; further: potency means the concentration at half of the fitted maximal effect
# Procedure, shortened: (§5)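 Nonlytic assay: viable cells exclude the dye, so fluorescence scales with cell death. HepG2 at 600 cells/well, compounds added after 5 h, signal read across 40 h.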
# [8] = A CellTox Green Cytotoxicity Assay to monitor cytotoxicity in HepG2 cells - 40 hour (AID 1224879); further: nearly all actives have a fitted effect of over 40% in size; further: potency means the concentration at half of the fitted maximal effect
# Procedure, shortened: as §5
# [9] = qHTS RealTime-Glo MT Cell Viability Assay in HEK293 cells - 0 hour (AID 1224880); further: nearly all actives have a fitted effect of over 45% in size; further: potency means the concentration at half of the fitted maximal effect
# Procedure, shortened: as §4
# [10] = A CellTox Green Cytotoxicity Assay to monitor cytotoxicity in HEK293 cells - 32 hour (AID 1224881); further: nearly all actives have a fitted effect of over 40% in size; further: potency means the concentration at half of the fitted maximal effect
# Procedure, shortened: as §2
# [11] = A CellTox Green Cytotoxicity Assay to monitor cytotoxicity in HEK293 cells - 8 hour (AID 1224884); further: nearly all actives have a fitted effect of over 35% in size; further: potency means the concentration at half of the fitted maximal effect
# Procedure, shortened: as §2
# [12] = qHTS RealTime-Glo MT Cell Viability Assay in HepG2 cells - 16 hour (AID 1224885); further: nearly all actives have a fitted effect of over 50% in size
# Procedure, shortened: (§6)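 HepG2 cells (600/well) were dispensed with RealTime-Glo reagents, incubated 5 h at 37 °C, then treated with compounds in DMSO for up to 40 h. Nonlytic NanoLuc luminescence reflecting viable cells was read at each stated time point.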
# [13] = qHTS RealTime-Glo MT Cell Viability Assay in HEK293 cells - 24 hour (AID 1224886)
# Procedure, shortened: as §3
# [14] = A CellTox Green Cytotoxicity Assay to monitor cytotoxicity in HEK293 cells - 16 hour (AID 1224888); further: nearly all actives have a fitted effect of over 35% in size; further: potency means the concentration at half of the fitted maximal effect
# Procedure, shortened: as §2
# [15] = qHTS RealTime-Glo MT Cell Viability Assay in HepG2 cells - 0 hour (AID 1224889); further: nearly all actives have a fitted effect of over 50% in size; further: potency means the concentration at half of the fitted maximal effect
# Procedure, shortened: as §6
# [16] = qHTS RealTime-Glo MT Cell Viability Assay in HepG2 cells - 32 hour (AID 1224877); further: nearly all actives have a fitted effect of over 55% in size
# Procedure, shortened: as §6
# [17] = qHTS RealTime-Glo MT Cell Viability Assay in HEK293 cells - 8 hour (AID 1224887); further: nearly all actives have a fitted effect of over 50% in size; further: potency means the concentration at half of the fitted maximal effect
# Procedure, shortened: as §4
# [18] = A CellTox Green Cytotoxicity Assay to monitor cytotoxicity in HepG2 cells - 24 hour (AID 1224878); further: nearly all actives have a fitted effect of over 45% in size; further: potency means the concentration at half of the fitted maximal effect
# Procedure, shortened: as §5
# [19] = A CellTox Green Cytotoxicity Assay to monitor cytotoxicity in HepG2 cells - 0 hour (AID 1224882); further: nearly all actives have a fitted effect of over 35% in size; further: potency means the concentration at half of the fitted maximal effect
# Procedure, shortened: as §5
# [20] = A CellTox Green Cytotoxicity Assay to monitor cytotoxicity in HepG2 cells - 32 hour (AID 1224883); further: nearly all actives have a fitted effect of over 50% in size; further: potency means the concentration at half of the fitted maximal effect
# Procedure, shortened: as §5
SMILES,Potency [1],Potency [2],Potency [3],Potency [4],max response [5],Potency [6],Potency [7],Potency [8],Potency [9],Potency [10],Potency [11],Potency [12],Potency [13],Potency [14],Potency [15],Potency [16],Potency [17],Potency [18],Potency [19],Potency [20]
Cc1c(C2(c3cc(Br)c(O)c(Br)c3C)OS(=O)(=O)c3ccccc32)cc(Br)c(O)c1Br,inactive,inactive,inactive,inactive,-21.5%,inactive,inactive,inactive,15 µM (active),inactive,inactive,inactive,inactive,inactive,13.4 µM (active),–,–,–,–,–
CC1=CC[C@@]23C[C@@H]1C(C)(C)[C@@H]2CC[C@H]3C,inactive,inactive,inactive,inactive,1.49%,inactive,inactive,–,–,inactive,inactive,–,inactive,inactive,–,inactive,inactive,–,–,–
O=S(=O)(Cl)c1c(Cl)cccc1Cl,inactive,inactive,inactive,inactive,-11.9%,inactive,inactive,inactive,inactive,inactive,inactive,inactive,inactive,inactive,inactive,–,–,inactive,inactive,–
Cc1cc([N+](=O)[O-])ccc1N,inactive,inactive,inactive,inactive,-19.2%,inactive,inactive,inactive,inactive,inactive,inactive,–,inactive,inactive,inactive,inactive,inactive,inactive,–,inactive
Cc1cc(CCC(=O)OCCOCCOCCOC(=O)CCc2cc(C)c(O)c(C(C)(C)C)c2)cc(C(C)(C)C)c1O,inactive,inactive,inactive,inactive,6.66%,inactive,inactive,inactive,inactive,inactive,–,inactive,inactive,inactive,inactive,–,33.8 µM (active),inactive,inactive,inactive
CCOc1ncc(F)c(=O)[nH]1,inactive,inactive,inactive,inactive,-0.726%,inactive,inactive,inactive,inactive,inactive,inactive,–,inactive,inactive,inactive,–,inactive,inactive,inactive,inactive
CC(=O)OCC(=O)[C@@]1(OC(C)=O)[C@@H](C)C[C@H]2[C@@H]3C[C@H](F)C4=CC(=O)C=C[C@]4(C)[C@@]3(F)[C@@H](O)C[C@@]21C,inactive,inactive,inactive,inactive,-24.6%,inactive,inactive,inactive,–,inactive,inactive,–,inactive,inactive,–,inactive,inactive,inactive,inactive,inactive
O=C(c1ccccc1)C1CCC1,inactive,24.5 µM (active),inactive,inactive,13.2%,24.5 µM (active),38.9 µM (active),27.5 µM (active),inactive,24.5 µM (active),38.9 µM (active),inactive,inactive,27.5 µM (active),inactive,–,inactive,38.9 µM (active),38.9 µM (active),38.9 µM (active)
CC(C)(C)S,inactive,inactive,inactive,inactive,-0.0448%,inactive,–,inactive,inactive,inactive,inactive,inactive,inactive,inactive,inactive,inactive,inactive,inactive,inactive,inactive
CCOCCC(=O)OCC,inactive,inactive,inactive,inactive,4.01%,inactive,inactive,inactive,inactive,inactive,–,inactive,inactive,inactive,inactive,inactive,–,–,inactive,inactive
COC(C)(C)OC,inactive,inactive,inactive,inactive,15.9%,inactive,inactive,inactive,inactive,inactive,inactive,inactive,inactive,inactive,inactive,inactive,inactive,–,inactive,inactive
O=C(O)CNC(=O)c1ccccc1I,inactive,inactive,inactive,inactive,6.48%,inactive,inactive,inactive,inactive,inactive,inactive,inactive,inactive,inactive,inactive,inactive,inactive,–,inactive,inactive
CC(=O)C(C)=O,inactive,inactive,inactive,inactive,13.9%,inactive,inactive,–,inactive,inactive,inactive,inactive,inactive,inactive,inactive,–,inactive,inactive,inactive,–
CCN(CC)c1ccc(C(=C2C=CC(=[N+](CC)CC)C=C2)c2ccc(S(=O)(=O)O)cc2S(=O)(=O)[O-])cc1,inactive,inactive,inactive,inactive,-1.18%,inactive,inactive,inactive,inactive,inactive,inactive,inactive,inactive,inactive,inactive,–,inactive,inactive,inactive,–
